G9a inh: qHTS Assay for Inhibitors of Histone Lysine Methyltransferase G9a | Histone-lysine N-methyltransferase EHMT2 (Homo sapiens), Q96KQ7 | G9a H3K9 monomethylation, AlphaScreen, 2 h | Potency, µM (series often up to 102 µM), without a hit: at the top dose activity, negative = inhibition, actives largely listed as inhibitors | 350,000 compounds, 8.8% hits; note: % is set by controls: 0 for no effect and ±100 for the full control effect; nearly all actives have a fitted effect of over 75% in size
Target sequence (Q96KQ7 913-1193 limits assumed): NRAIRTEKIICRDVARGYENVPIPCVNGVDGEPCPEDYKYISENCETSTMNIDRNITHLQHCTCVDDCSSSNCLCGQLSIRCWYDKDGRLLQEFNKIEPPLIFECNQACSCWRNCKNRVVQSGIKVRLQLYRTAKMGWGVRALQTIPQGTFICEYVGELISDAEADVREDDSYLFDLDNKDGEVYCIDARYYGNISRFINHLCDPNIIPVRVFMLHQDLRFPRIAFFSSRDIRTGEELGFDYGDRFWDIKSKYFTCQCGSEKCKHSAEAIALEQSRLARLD
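AlphaScreen detection with an anti-monomethyl H3K9 antibody quantified product after a 2 h room-temperature reaction containing 500 nM biotinylated H3K9 peptide, 20 µM SAM and 20 nM enzyme, which had been preincubated 15 min with compound.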
JMJD2A Tudor: qHTS Assay for Inhibitors of JMJD2A-Tudor Domain | 390,000 compounds, 4.4% hits | Potency, µM (doses to about 114 µM), without a hit: top-dose activity change, negative = inhibition, actives largely listed as inhibitors | AlphaScreen JMJD2A-Tudor / H3K4me3 peptide binding | AID 504339, 2011; note: % is set by controls: 0 for no effect and ±100 for the full control effect; nearly all actives have a fitted effect of over 50% in size
HP1b chromo inh: HTS for Inhibitors of HP1-beta Chromodomain Interactions with Methylated Histone Tails. Potency, µM (doses to about 114 µM), for inactives: at the highest dose activity change, negative = inhibition, actives largely listed as inhibitors. 390,000 compounds, 0.56% hits. AlphaScreen HP1-beta / biotin-H3K9me3 peptide binding. Chromobox protein homolog 1 (Homo sapiens), P83916; note: nearly all actives have a fitted effect of over 70% in size
Target sequence (P83916 whole entry, looked up): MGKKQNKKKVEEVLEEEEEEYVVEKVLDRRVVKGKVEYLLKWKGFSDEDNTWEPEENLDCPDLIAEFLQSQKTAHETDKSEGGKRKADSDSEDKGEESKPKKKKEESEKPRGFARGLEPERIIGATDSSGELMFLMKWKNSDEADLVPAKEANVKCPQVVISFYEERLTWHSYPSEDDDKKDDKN
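Compound inhibition of the preformed complex between 50 nM HP1-beta and 50 nM biotinylated H3K9me3 peptide was read by AlphaScreen. Buffer was PBS pH 7.4 with 0.01% Tween-20. Incubations ran 30 min at room temperature, with 10 ug/mL donor/acceptor beads.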
L3MBTL1 inh: qHTS Assay for the Inhibitors of L3MBTL1; Lethal(3)malignant brain tumor-like protein 1 (Homo sapiens), Q9Y468; AlphaScreen L3MBTL1–H3K9me1 peptide binding; Potency, µM (doses to about 57.1 µM), without a hit: top-dose activity, negative = inhibition, actives largely listed as inhibitors; 230,000 compounds, 0.66% hits; note: % is set by controls: 0 for no effect and ±100 for the full control effect; nearly all actives have a fitted effect of over 60% in size
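AlphaScreen assay: L3MBTL1 (50 nM final) was preincubated 30 min at room temperature with biotinylated H3(1-15)K9me1 peptide (75 nM final), then 30 min with library compounds; streptavidin donor and nickel chelate acceptor beads (10 ug/mL final) added, 30 min dark.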
Sfp PPTase inh: qHTS Assay for Inhibitors of Bacillus subtilis Sfp phosphopantetheinyl transferase (PPTase). 310,000 compounds, 3.5% hits. Biochemical Sfp PPTase activity, qHTS. 4'-phosphopantetheinyl transferase ffp (Bacillus subtilis), Q9F4F7. Potency, µM, without a hit: largest response in the series, negative = inhibition, most hits filed as inhibitors;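 note: the enzyme is Sfp with the accession as filed and its product quenches rhodamine fluorescence; 0% = enzyme reaction without inhibitor and -100% = no enzyme wells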
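Buffer: 50 mM Hepes-Na pH 7.6, 10 mM MgCl2, 0.01% Nonidet P-40, 0.01% BSA. Enzyme 15 nM, pre-exposed to compound 15 min; substrates then added and fluorescence change tracked over 30 min.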
BAZ2B block: qHTS Assay for Inhibitors of BAZ2B. 360,000 compounds, 4.4% hits. Bromodomain adjacent to zinc finger domain protein 2B (Homo sapiens), Q9UIF8. AID 504333, 2011. Potency, µM (doses to about 114 µM), for inactives: at the highest dose activity change, negative = inhibition, usual class: inhibitors. AlphaScreen BAZ2B-H3K14Ac peptide displacement; note: % is set by controls: 0 for no effect and ±100 for the full control effect; nearly all actives have a fitted effect of over 60% in size
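BAZ2B 50 nM plus b-H3(5-23)K14Ac 50 nM, PBS pH 7.4/0.01% Tween-20, 30 min RT; compound added (max 110 uM), 30 min RT; streptavidin donor/Ni-chelate acceptor beads 10 ug/mL final, 20 min dark; AlphaScreen read.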
* hit, by the source's call; [ ] = another dose, or the depositor's remark. Shown are actives, neighbours in structure and some others; about 12% of the full set was active somewhere. Calls come from the whole dose curve; as a rule, active = well fitted curve in the direction sought with a large enough effect; inconclusive = small, poorly fitted or top-dose-only effect, or another doubt; inactive = no such curve, though single readings can be large; an effect the other way counts as inactive or inconclusive. Potency is the fitted concentration of half-maximal effect.

What do the screens show for `CCc1ccc(OC(=O)CSc2nnc(-c3ccc(OC)c(OC)c3)o2)cc1`?
G9a inh: -25%[59 µM]; JMJD2A Tudor: -6%; HP1b chromo inh: 23%; BAZ2B block: inconclusive

Results for CCOc1ccc(OCC)c(C2C(C#N)=C(N)N(c3cccnc3)C3=C2C(=O)CC(C)(C)C3)c1 (stereo not given) ?
G9a inh: 50µM*; JMJD2A Tudor: -10%; HP1b chromo inh: 41%; L3MBTL1 inh: -9%; Sfp PPTase inh: 32µM*; BAZ2B block: inconclusive

How did Cc1ccc(F)cc1-c1ccc(C(=O)N=C(N)N)o1 do in these assays?
Sfp PPTase inh: -4%

Results for O=C(N/C=C/c1ccco1)Nc1cccc(Cl)c1 ?
G9a inh: 50µM*; JMJD2A Tudor: inconclusive; HP1b chromo inh: 6%; L3MBTL1 inh: -15%; Sfp PPTase inh: 4%; BAZ2B block: inconclusive

How did COc1ccc(N2CCN(c3ncnc4scc(-c5ccc(F)cc5)c34)CC2)cc1 do in these assays?
G9a inh: 10µM*; JMJD2A Tudor: 22µM*; HP1b chromo inh: inconclusive; Sfp PPTase inh: 4%; BAZ2B block: 7.9µM*

How did Cc1[nH]n(-c2ccc(Br)cc2)c(=O)c1/C=N/NC(=O)c1ccccc1 do in these assays?
G9a inh: inconclusive; JMJD2A Tudor: 79µM*; HP1b chromo inh: 38%; L3MBTL1 inh: -1%; Sfp PPTase inh: 16%; BAZ2B block: 32µM*

What do the screens show for `C[C@@H]1[C@@H](Sc2ccccc2)CC(=O)O[C@@H]1c1ccc(-c2ccccc2)cc1`?
JMJD2A Tudor: 15%; HP1b chromo inh: 90%; Sfp PPTase inh: -4%

How did Nc1nc(-c2cccs2)c(CC(=O)O)s1 do in these assays?
G9a inh: 40µM*; JMJD2A Tudor: -34%; HP1b chromo inh: 23%; Sfp PPTase inh: -24%; BAZ2B block: 0%

How did CCOc1cc(CN2CCN(c3ncccn3)CC2)ccc1OC do in these assays?
JMJD2A Tudor: 2.8µM*; HP1b chromo inh: inconclusive; L3MBTL1 inh: 20%; Sfp PPTase inh: -9%; BAZ2B block: 79µM*

What do the screens show for `Cc1nc(NN)c2c3c(sc2n1)COC(C)(C)C3`?
G9a inh: -7%[2.33 µM]; JMJD2A Tudor: -23%; HP1b chromo inh: 8%; Sfp PPTase inh: 56µM*; BAZ2B block: -10%

Results for O=C(CCCN1C(=O)NC2(CCCC2)C1=O)Nc1cccc(S(=O)(=O)N2CCOCC2)c1 ?
G9a inh: inconclusive; JMJD2A Tudor: -6%; HP1b chromo inh: 11%; L3MBTL1 inh: 11%; BAZ2B block: 13%

Results for CCOc1ccc(NC(=O)CSc2nnc(-c3ccc(C)cc3)c(-c3ccc(C)cc3)n2)cc1 ?
G9a inh: -27%[59 µM]; JMJD2A Tudor: inconclusive; HP1b chromo inh: 3%; BAZ2B block: -13%

What do the screens show for `COc1cc(C2C3=C(CC(C)(C)CC3=O)N(C)C3=C2C(=O)CC(C)(C)C3)ccc1O`?
JMJD2A Tudor: -1%; HP1b chromo inh: 19%; L3MBTL1 inh: 0%; Sfp PPTase inh: inconclusive; BAZ2B block: -2%

Results for CCc1nnc(NC(=O)c2ccc(S(=O)(=O)N(CC)Cc3ccccc3)cc2)o1 ?
G9a inh: -38%; JMJD2A Tudor: -18%[11.4 µM]; HP1b chromo inh: -16%; L3MBTL1 inh: 3%; Sfp PPTase inh: 19%; BAZ2B block: 50µM*
